From PubChem BioAssay come the findings set out here.

Assay [1] in a line: compounds altering circadian rhythm period length – cell-based, LOPAC library, luminescence reporter (AID 2774).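 Further: values are relative to mean of DMSO wells on each plate.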 As to conditions: circadian reporter cells, at 7 µM, actives lie on both sides.
The test system of assay [2] is Hepatitis C virus NS3 helicase. Put plainly: blockers of NS3h binding to ssDNA – biochemical, fluorescence polarization, LOPAC1280 library, primary screen (AID 687035; in the data active means inhibition above about 37%). As to conditions: Purified HCV NS3 helicase, Cy5-dT15 ssDNA binding fluorescence polarization; stronger effect = higher value; concentration not given here. For orientation: In fluorescence polarisation assays a small probe gives low polarisation when free and higher when bound to something large.

A short description of assay [3]: compounds altering Cy5-DNA-NS3h complex signal – biochemical, LOPAC1280, artefact control for HCV NS3 helicase inhibitor project (AID 687037). As to conditions: Cy5-DNA-NS3h complex fluorescence interference counterscreen. (The purpose of a counterscreen is to sort out artefacts and off-target activity.)
The test system of assay [4] is Aerobactin synthetase IucA (Klebsiella pneumoniae, hypervirulent). Put plainly: biochemical IucA inhibition screen of LOPAC library by absorbance (AID 1346212).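 Further: 100% = no compound wells and 0% = no enzyme wells.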 As to conditions: IucA enzyme assay, absorbance (OD) readout; stronger effect = lower value;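 tested at 8 µM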.
Assay [5] in a line: viability loss with induced miR-34 in A549 – imaging, A549 dox-inducible miR-34, nuclei and caspase counts, primary screen (AID 1347080;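 active means compounds whose cell count with miR-34 switched on is under 0.7 times the count with it off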). The following applies: A549 miR-34 inducible, Hoechst nuclei count, 48 h.
Assay [6] can be described thus: blockers of cellular phospholipid synthesis – cell-based, LOPAC library, screen 4, primary screen (AID 1347384). As to conditions: animal cells, phospholipid biosynthesis inhibition screen; at 10 µM.
The nature of assay [7]: galactose survival enhancers in mitochondrial complex I cybrids – cell-based, galactose medium, ATP luminescence, primary screen (AID 1645843;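 active means z-score of at least 1.8 in each of two replicates, scored against plate mean and spread of sample wells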;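 further: positive z means more ATP and so rescue of galactose-driven cybrid death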). As to conditions: complex I mutant cybrid cells, 72 h, stronger effect = higher value.
Setting [8] is: measured here: relative caspase fold change +Dox/-Dox.
[9] abbreviates: measured here: total cells with miR-34 induction, stronger effect = lower value.
[10] abbreviates: measured here: total cells without miR-34 induction.

Active and inactive are the calls of the source. Unless noted, how the calls were made is not given here.

Turning to `OCc1cnc[nH]1`, the period change in assay [1] was 0.065 h (inactive). Also, the inhibition (usually the change of the read-out against control, counted positive when it falls) in assay [2] was 0% (inactive). Moreover, the fluorescence ratio (interference) in assay [3] is 1 (inactive). Besides, the remaining activity (usually the signal under treatment as a percentage of the control signal) in assay [4] was 102% (inactive). Further, the fold change in assay [5] (stronger effect = lower value) is 0.96 (inactive); in assay [5] (setting [8]), 1.56. In addition, the cell count in assay [5] (setting [9]) is 10400; in assay [5] (setting [10]) it was 10800. Besides, the outcome in assay [6] was inactive. Further, in assay [7], the z-score was 0.255 (inactive).
Regarding `CCCN(CCC)[C@H]1CCc2c(F)ccc(O)c2C1`, in assay [1], the period change is -0.075 h (inactive). In addition, in assay [2], the inhibition was -4% (inactive). Moreover, the fluorescence ratio (interference) in assay [3] was 1 (inactive). In addition, the remaining activity in assay [4] is 115% (inactive). For the same compound, the fold change was 1.05 (inactive) in assay [5] (stronger effect = lower value) and 1.11 in assay [5] (setting [8]). Further, the figures for the cell count in assay [5] (setting [9]) and in assay [5] (setting [10]) were 10100 and 9610, respectively. Also, in assay [6], the compound was called inactive. For the same compound, the z-score in assay [7] is -0.33 (inactive).
`c1ccc2c(N3CCNCC3)cccc2c1`: in assay [1], the period change was 0.19 h (inactive). For the same compound, the inhibition in assay [2] is -1% (inactive). Further, the fluorescence ratio (interference) in assay [3] is 1 (inactive). In addition, the remaining activity in assay [4] was 77.2% (inactive). Also, the fold change was 0.966 (inactive) in assay [5] (stronger effect = lower value) and 1.06 in assay [5] (setting [8]). In addition, the values for the cell count in assay [5] (setting [9]) and in assay [5] (setting [10]) were 8750 and 9060, respectively. In addition, in assay [6], the call was inactive. For the same compound, in assay [7], the z-score was -0.255 (inactive).
`CC(C)NP(=O)(NC(C)C)OP(=O)(NC(C)C)NC(C)C`: the period change in assay [1] is 0.055 h (inactive). In addition, the inhibition in assay [2] was -5% (inactive). Further, the fluorescence ratio (interference) in assay [3] was 1 (inactive). In addition, the remaining activity in assay [4] was 90.6% (inactive). Besides, the values for the fold change in assay [5] (stronger effect = lower value) and in assay [5] (setting [8]) were 0.945 (inactive) and 1.32, respectively. The cell count in assay [5] (setting [9]) came out at 9680; in assay [5] (setting [10]), 10200. In assay [6], the outcome was inactive. The z-score in assay [7] was 0.25 (inactive).
With `NC(=O)COc1c(F)cc(SCCNS(=O)(=O)c2ccccc2)cc1F`, the period change in assay [1] was -0.08 h (inactive). Further, the inhibition in assay [2] is -2% (inactive). For the same compound, the fluorescence ratio (interference) in assay [3] was 1 (inactive). In assay [4], the remaining activity was 109% (inactive). For the same compound, the fold change in assay [5] (stronger effect = lower value) is 0.978 (inactive); in assay [5] (setting [8]), 0.398. In addition, the results for the cell count in assay [5] (setting [9]) and in assay [5] (setting [10]) were 9150 and 9360, respectively. In addition, the compound was called inactive in assay [6]. Further, in assay [7], the z-score is 0.24 (inactive).
Turning to `NNC(=O)c1ccc(O)cc1`, the period change in assay [1] was 0.115 h (inactive). In assay [2], the inhibition was 1% (inactive). Further, the fluorescence ratio (interference) in assay [3] is 1.1 (inactive). For the same compound, the remaining activity in assay [4] is 109% (inactive). In addition, the fold change was 0.976 (inactive) in assay [5] (stronger effect = lower value) and 1.57 in assay [5] (setting [8]). Further, the cell count is 9790 in assay [5] (setting [9]) and 10000 in assay [5] (setting [10]). For the same compound, the compound was called inactive in assay [6]. The z-score in assay [7] is 0.275 (inactive).
Take `CNc1ccc2oc(C[C@H]3O[C@@]4(CC[C@H]3C)O[C@H]([C@H](C)C(=O)c3ccc[nH]3)[C@H](C)C[C@H]4C)nc2c1C(=O)O`: the period change in assay [1] was -0.125 h (inactive). Also, the inhibition in assay [2] is 1% (inactive). Moreover, the fluorescence ratio (interference) in assay [3] was 1 (inactive). Also, the remaining activity in assay [4] is 119% (inactive). Also, the fold change in assay [5] (stronger effect = lower value) is 0.828 (inactive); in assay [5] (setting [8]), 1.6. For the same compound, the cell count in assay [5] (setting [9]) amounted to 428; in assay [5] (setting [10]), 516. Also, in assay [6], the call was inactive. Further, the z-score in assay [7] is -1.52 (inactive).
On to `Clc1cc(I)cc(Cl)c1NC1=NCCN1`, for which, in assay [1], the period change was 0.11 h (inactive). Moreover, the inhibition in assay [2] was -6% (inactive). Further, the fluorescence ratio (interference) in assay [3] was 0.9 (inactive). The remaining activity in assay [4] was 117% (inactive). In addition, the fold change in assay [5] (stronger effect = lower value) was 1.15 (inactive); in assay [5] (setting [8]) it was 1.05. The cell count in assay [5] (setting [9]) was determined as 11200; in assay [5] (setting [10]), 9770. In assay [6], the result was inactive. Besides, the z-score in assay [7] was 0.175 (inactive).
As for `CC(=O)NBr`, in assay [1], the period change was 0.03 h (inactive). Moreover, in assay [2], the inhibition is -1% (inactive). Besides, the fluorescence ratio (interference) in assay [3] was 0.9 (inactive). The remaining activity in assay [4] is 100% (inactive). Besides, the fold change is 1.03 (inactive) in assay [5] (stronger effect = lower value) and 2.31 in assay [5] (setting [8]). Besides, the cell count in assay [5] (setting [9]) was 10500; in assay [5] (setting [10]), 10100. In addition, the outcome in assay [6] was inactive. Moreover, the z-score in assay [7] was 0.61 (inactive).
As to `CCS(=O)(=O)Nc1cccc(C(=C2CCCCC2)c2cnc[nH]2)c1`, the period change in assay [1] was 0.07 h (inactive). Moreover, in assay [2], the inhibition is 0% (inactive). In assay [3], the fluorescence ratio (interference) was 1 (inactive). The remaining activity in assay [4] was 108% (inactive). Also, the fold change is 1.11 (inactive) in assay [5] (stronger effect = lower value) and 1.94 in assay [5] (setting [8]). Further, the cell count was 8610 in assay [5] (setting [9]) and 7740 in assay [5] (setting [10]). The compound was called inactive in assay [6]. The z-score in assay [7] is -0.125 (inactive).
Take `CCCN1CC[C@@H]2c3cc(O)ccc3CC[C@@H]21`: the period change in assay [1] is -0.045 h (inactive). The inhibition in assay [2] was -4% (inactive). Moreover, the fluorescence ratio (interference) in assay [3] is 0.9 (inactive). Also, the remaining activity in assay [4] is 105% (inactive). Further, the fold change was 1.1 (inactive) in assay [5] (stronger effect = lower value) and 0.654 in assay [5] (setting [8]). Also, the figures for the cell count in assay [5] (setting [9]) and in assay [5] (setting [10]) were 11000 and 10000, respectively. Besides, the outcome in assay [6] was inactive. The z-score in assay [7] is 0.605 (inactive).
`CC(=O)[C@H]1CCC2C3CC[C@H]4C[C@H](O)CC[C@]4(C)C3CC[C@@]21C` (stereo not given in full): in assay [1], the period change was -0.055 h (inactive). The inhibition in assay [2] was 0% (inactive). In addition, the fluorescence ratio (interference) in assay [3] is 1 (inactive). Further, the remaining activity in assay [4] is 95.7% (inactive). For the same compound, the values for the fold change in assay [5] (stronger effect = lower value) and in assay [5] (setting [8]) were 1.03 (inactive) and 0.981, respectively. For the same compound, the cell count in assay [5] (setting [9]) worked out at 10100; in assay [5] (setting [10]), 9760. For the same compound, the compound was called inactive in assay [6]. Besides, the z-score in assay [7] is -0.6 (inactive).
For `NC(=O)CI`, the period change in assay [1] was -0.03 h (inactive). Further, in assay [2], the inhibition is -1% (inactive). Further, the fluorescence ratio (interference) in assay [3] was 1.1 (inactive). Also, the remaining activity in assay [4] is 124% (inactive). Further, the fold change was 1.11 (inactive) in assay [5] (stronger effect = lower value) and 1.73 in assay [5] (setting [8]). The cell count was determined as 3640 in assay [5] (setting [9]) and 3270 in assay [5] (setting [10]). Moreover, the compound was called inactive in assay [6]. In assay [7], the z-score was -1 (inactive).
In the case of `NNC(N)=O`, in assay [1], the period change was -0.03 h (inactive). Further, the inhibition in assay [2] was -3% (inactive). Further, the fluorescence ratio (interference) in assay [3] was 1 (inactive). Also, the remaining activity in assay [4] was 102% (inactive). The results for the fold change in assay [5] (stronger effect = lower value) and in assay [5] (setting [8]) were 0.944 (inactive) and 0.77, respectively. Further, the cell count in assay [5] (setting [9]) amounted to 10400; in assay [5] (setting [10]), 11000. Further, the compound was classed as inactive in assay [6]. The z-score in assay [7] was 0.4 (inactive).
Consider `CO[C@H]1CC=C2CCN3CCC4=C(CC(=O)OC4)[C@]23C1`, for which the period change in assay [1] is 0.065 h (inactive). In addition, the inhibition in assay [2] was -3% (inactive). The fluorescence ratio (interference) in assay [3] is 1 (inactive). The remaining activity in assay [4] is 103% (inactive). The fold change in assay [5] (stronger effect = lower value, cell number ratio, induced over uninduced) was 0.939 (inactive); in assay [5] (setting [8]), 1.26. Also, the cell count was 9420 in assay [5] (setting [9]) and 10000 in assay [5] (setting [10]). The result in assay [6] was inactive. In addition, the z-score in assay [7] was 0.375 (inactive).
For the compound `COc1ccc2[nH]c3c(c2c1)CCNC3`, in assay [1], the period change is -0.105 h (inactive). In addition, the inhibition in assay [2] is 1% (inactive). Besides, the fluorescence ratio (interference) in assay [3] was 0.9 (inactive). Besides, the remaining activity in assay [4] is 108% (inactive). Further, the fold change is 1.02 (inactive) in assay [5] (stronger effect = lower value) and 0.898 in assay [5] (setting [8]). In addition, the figures for the cell count in assay [5] (setting [9]) and in assay [5] (setting [10]) were 10400 and 10200, respectively. Besides, in assay [6], the outcome was inactive. For the same compound, the z-score in assay [7] was 0.28 (inactive).
